Data reported in PubChem BioAssay (Tox21).
Several values for one entry are separate records, joined by “and”; a condition that tells them apart may be missing. Identical values can stand only once. Records with an inconclusive call do not appear. A call without a number means that no potency is given here. Some structures have more than one record in an assay (separate samples or runs), and their calls can disagree. Activity calls are given as the source filed them. Unless noted, calls follow the shape of the dose curve; as a rule, active = well fitted curve in the direction sought with a large enough effect in the repeat runs; inconclusive = weak or mixed curves; inactive = no such curve, though single readings can be large; an effect the other way counts as inactive or inconclusive.

Assays:
[1] = qHTS assay to identify small molecule antagonists of the estrogen receptor alpha (ER-alpha) signaling pathway using the BG1 cell line in the presence of 0.1 nM 17-beta-estradiol - cell viability counter screen (AID 1259241); also: nearly all actives have a fitted effect of over 40% in size; also: potency is read from the fitted curve at half-maximal effect
How it was run: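 Live-cell protease activity (CellTiter-Fluor fluorescence, 30 min) was read in the same wells after VM7Luc4E2 cells had been exposed to compounds with 0.1 nM 17beta-estradiol for 22 hr at 37C.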

[2] = qHTS assay to identify small molecule antagonists of the androgen receptor (AR) signaling pathway using the MDA cell line in the presence of 0.5 nM R1881 - cell viability counter screen (AID 1259242); also: nearly all actives have a fitted effect of over 45% in size; also: potency is read from the fitted curve at half-maximal effect
How it was run: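 Human breast carcinoma MDA-kb2 cells, cultured without CO2, receive compounds alongside 0.5 nM (final) R1881 agonist. After 16 hr at 37C, viability is taken as live-cell protease signal.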

[3] = target: Estrogen receptor (Homo sapiens) (UniProt P03372); assay: qHTS assay to identify small molecule antagonists of the estrogen receptor alpha (ER-alpha) signaling pathway using the BG1 cell line in the presence of 0.1 nM 17-beta-estradiol (AID 1259244); also: nearly all actives have a fitted effect of over 50% in size; also: potency is read from the fitted curve at half-maximal effect
How it was run: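 Seeding of stripped-serum-adapted VM7Luc4E2 cells, 24 h attachment, compound transfer, then 0.1 nM final 17beta-estradiol; after 22 h incubation, ONE-Glo reagent and luminescence reading.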

[4] = qHTS assay to identify small molecule HDAC inhibitors (AID 1259364); also: potency is read from the fitted curve at half-maximal effect;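 also: wild-type HCT-116 cells with endogenous class I/II HDAC activity; nearly all actives have a fitted effect of over 45% in size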
How it was run: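 After a 2 hr compound incubation (37C, 5% CO2), HCT-116 cells seeded at 1,500/well the day before received HDAC-Glo reagent; signal read as luminescence after 30 min at room temperature.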

[5] = qHTS assay to identify small molecule HDAC inhibitors - cell viability counter screen (AID 1259365); also: nearly all actives have a fitted effect of over 50% in size; also: potency is read from the fitted curve at half-maximal effect
How it was run: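 HCT-116 (wild type), 1,500 cells/well, overnight 37C/5% CO2; compound in DMSO 2hr; CellTiter-Glo 30min RT; luminescence read.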

[6] = qHTS assay to identify small molecule agonists of the sonic hedgehog signaling (Shh) pathway - cell viability counter screen (AID 1259366); also: nearly all actives have a fitted effect of over 50% in size; also: potency is read from the fitted curve at half-maximal effect
How it was run: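 CellTiter-Fluor fluorescence read-out, 1 hr at 37C, added after 23hr compound exposure. Cells: 3T3 Gli1-Luc, an NIH/3T3 clone with stably integrated Gli1-Luc reporter, plated 4hr before compound.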

[7] = qHTS assay to identify small molecule antagonists of the sonic hedgehog signaling (Shh) pathway (AID 1259369; calls by dose curve; also: nearly all actives have a fitted effect of over 45% in size; also: potency is read from the fitted curve at half-maximal effect)
How it was run: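 Gli1 transcriptional reporter (firefly Luc) in NIH/3T3 background, conditioned-medium activated. 24hr exposure, luminescence endpoint.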

[8] = target: Estrogen receptor beta (Homo sapiens) (UniProt Q92731); assay: qHTS assay to identify small molecule antagonists of the estrogen receptor beta (ER-beta) signaling pathway (AID 1259378; active = well fitted inhibition curve with a large enough effect in the signal ratio in the repeat runs, not every such curve was filed as active; the % refers to the signal ratio; also: potency is read from the fitted curve at half-maximal effect)
How it was run: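 ER-beta-UAS-bla HEK293T (GripTite) cells in 2% charcoal-stripped FBS medium were preincubated 6 hr at 37C, dosed with compound, then stimulated with 1 nM E2 (final) for 16 hr; beta-lactamase reporter read by B/G FRET fluorescence after 2 hr substrate loading.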

[9] = qHTS assay to identify small molecule agonists of the androgen receptor (AR) signaling pathway in the presence of an antagonist - cell viability counter screen (AID 1259379); also: nearly all actives have a fitted effect of over 25% in size; also: potency is read from the fitted curve at half-maximal effect
How it was run: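 Counter screen for cell viability run in parallel with the AR agonist-mode luciferase assay. MDA-kb2 cells were co-treated with nilutamide (3.0uM final) and compounds, then incubated 16 hr at 37C, and CellTiter-Fluor fluorescence was measured.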

[10] = qHTS assay to identify small molecule agonists of the estrogen receptor beta (ER-beta) signaling pathway - cell viability counter screen (AID 1259380); also: nearly all actives have a fitted effect of over 30% in size; also: potency is read from the fitted curve at half-maximal effect
How it was run: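 In this qHTS counter screen, HEK293T cells carrying an ER-beta/UAS beta-lactamase reporter, grown in 2% charcoal-stripped FBS, received compound for 16 hr; ATP-based CellTiter-Glo luminescence was then read after 30 min at room temperature.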

[11] = qHTS assay to identify small molecule antagonists of the estrogen receptor beta (ER-beta) signaling pathway - cell viability counter screen (AID 1259382); also: nearly all actives have a fitted effect of over 55% in size; also: potency is read from the fitted curve at half-maximal effect
How it was run: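 HEK293T ER-beta-UAS-bla, 2% charcoal-stripped FBS; compounds + 1nM E2 16 hr 37C; CellTiter-Glo luminescence, 30 min RT.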

[12] = target: Estrogen receptor (Homo sapiens) (UniProt P03372); assay: qHTS assay to identify small molecule agonists of the estrogen receptor alpha (ER-alpha) signaling pathway in the presence of an antagonist (AID 1259383; calls by dose curve; also: nearly all actives have a fitted effect of over 15% in size; also: potency is read from the fitted curve at half-maximal effect; as to activation: top concentration of the series differs between compounds)
How it was run: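 ER-alpha agonism measured under antagonist challenge: 10.0nM ICI-182,780 (final) plus compound, 15 concentrations, 22hr, VM7Luc4E2 ERE-luciferase cells. Read by luminescence.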

[13] = qHTS assay to identify small molecule agonists or antagonists of the thyroid stimulating hormone receptor (TSHR) signaling pathway - wild type cell line counter screen (AID 1259384; calls by dose curve)
How it was run: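 Wild-type HEK293 cells were plated 18 h at 37 C/5% CO2, pin-dosed with compound plus Ro20-1724 medium, held 30 min at room temperature, then given cAMP-d2 and anti-cAMP-cryptate; fluorescence was read after 1 h. Fifteen concentrations, triplicate.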

[14] = target: Thyrotropin receptor (Homo sapiens) (UniProt P16473); assay: qHTS assay to identify small molecule antagonists of the thyroid stimulating hormone receptor (TSHR) signaling pathway (AID 1259385; calls by dose curve; also: nearly all actives have a fitted effect of over 20% in size; also: potency is read from the fitted curve at half-maximal effect)
How it was run: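 TSHR-HEK293 cells were plated and held 18 h at 37C/5% CO2, then given compound plus Ro20-1724 and stimulated with TSH at 1.5 ng/mL final. After 30 min at room temperature, cAMP was detected with cAMP-d2/anti-cAMP-cryptate (1 h) by fluorescence.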

[15] = qHTS assay to identify small molecule agonists of the estrogen receptor alpha (ER-alpha) signaling pathway in the presence of an antagonist - cell viability counter screen (AID 1259386);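 also: cells exposed to compounds for 22 h at 37 °C before the viability read; nearly all actives have a fitted effect of over 30% in size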; also: potency is read from the fitted curve at half-maximal effect
How it was run: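 Steps: 5-day stripped-FBS culture; seed and incubate 24hr; add ICI-182,780 (10.0nM final); pin 15-point compound titration; incubate 22hr at 37C; add CellTiter-Fluor at 21hr; read fluorescence.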

[16] = qHTS assay to identify small molecule phospholipidosis (PLD) inducers (AID 1259344; active = well fitted curve in the direction sought with a large enough effect; an effect the other way counts as inactive or inconclusive)
How it was run: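 After 4 h attachment on collagen I, HepG2 cells were dosed with compound alongside LipidTOX Red, kept 24 h at 37 C, fixed, and imaged for lamellar phospholipid pits.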

[17] = qHTS assay to identify small molecule antagonists of the sonic hedgehog signaling (Shh) pathway - cell viability counter screen (AID 1259367); also: nearly all actives have a fitted effect of over 55% in size; also: potency is read from the fitted curve at half-maximal effect
How it was run: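 Conditioned medium drove Shh signaling in 3T3 Gli1-Luc cells exposed to compounds at 37C and 5% CO2. Viability was determined from CellTiter-Fluor fluorescence, with reagent incubated 1 hr after 23 hr of treatment.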

[18] = target: Estrogen receptor beta (Homo sapiens) (UniProt Q92731); assay: qHTS assay to identify small molecule agonists of the estrogen receptor beta (ER-beta) signaling pathway (AID 1259377; active = well fitted activation curve with a large enough effect in the signal ratio in the repeat runs, not every such curve was filed as active; the % refers to the signal ratio)
How it was run: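 Beta-lactamase reporter readout: fluorescence of LiveBLAzer B/G FRET substrate after 2 h at room temperature, following 16 h compound treatment of ER-beta-UAS-bla HEK293T cells at 37C in 2% charcoal-stripped FBS medium.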

[19] = qHTS assay to identify small molecule agonists of the sonic hedgehog signaling (Shh) pathway (AID 1259368; calls by dose curve; also: nearly all actives have a fitted effect of over 15% in size; also: potency is read from the fitted curve at half-maximal effect)
How it was run: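 Stable NIH/3T3 Gli1-Luc reporter clone; 24 hr cpd exposure after a 4 hr settling period; luminescence endpoint.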

[20] = target: Androgen receptor (Homo sapiens) (UniProt P10275); assay: qHTS assay to identify small molecule agonists of the androgen receptor (AR) signaling pathway in the presence of an antagonist (AID 1259381; calls by dose curve; also: nearly all actives have a fitted effect of over 15% in size)
How it was run: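 AR antagonist background: nilutamide 3.0uM final. Cell line: MDA-kb2, MMTV-driven luciferase, responsive to both AR and GR. Exposure 16hr, 37C, no CO2; ONE-Glo luminescence.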

Thyrotropin receptor (Homo sapiens), sequence (P16473 whole entry, looked up): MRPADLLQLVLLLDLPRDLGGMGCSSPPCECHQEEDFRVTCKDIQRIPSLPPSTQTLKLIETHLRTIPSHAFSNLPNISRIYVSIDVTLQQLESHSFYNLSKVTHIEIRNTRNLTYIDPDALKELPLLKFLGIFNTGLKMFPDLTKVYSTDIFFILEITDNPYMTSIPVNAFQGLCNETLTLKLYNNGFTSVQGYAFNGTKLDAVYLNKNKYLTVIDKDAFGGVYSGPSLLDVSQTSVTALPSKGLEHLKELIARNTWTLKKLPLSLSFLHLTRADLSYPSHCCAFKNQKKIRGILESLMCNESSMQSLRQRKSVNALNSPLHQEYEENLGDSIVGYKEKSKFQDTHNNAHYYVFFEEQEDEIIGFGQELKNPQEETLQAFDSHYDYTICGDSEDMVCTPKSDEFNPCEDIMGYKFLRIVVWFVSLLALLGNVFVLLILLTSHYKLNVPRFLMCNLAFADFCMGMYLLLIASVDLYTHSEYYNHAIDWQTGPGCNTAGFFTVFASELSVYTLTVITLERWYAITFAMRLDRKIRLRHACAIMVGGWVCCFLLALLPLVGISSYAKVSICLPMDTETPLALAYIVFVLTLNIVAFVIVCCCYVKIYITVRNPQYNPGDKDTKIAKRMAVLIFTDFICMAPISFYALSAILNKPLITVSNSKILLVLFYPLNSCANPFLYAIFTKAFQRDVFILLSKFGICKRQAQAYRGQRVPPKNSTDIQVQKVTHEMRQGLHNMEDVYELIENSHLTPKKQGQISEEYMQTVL
Androgen receptor (Homo sapiens), sequence (P10275 whole entry, looked up): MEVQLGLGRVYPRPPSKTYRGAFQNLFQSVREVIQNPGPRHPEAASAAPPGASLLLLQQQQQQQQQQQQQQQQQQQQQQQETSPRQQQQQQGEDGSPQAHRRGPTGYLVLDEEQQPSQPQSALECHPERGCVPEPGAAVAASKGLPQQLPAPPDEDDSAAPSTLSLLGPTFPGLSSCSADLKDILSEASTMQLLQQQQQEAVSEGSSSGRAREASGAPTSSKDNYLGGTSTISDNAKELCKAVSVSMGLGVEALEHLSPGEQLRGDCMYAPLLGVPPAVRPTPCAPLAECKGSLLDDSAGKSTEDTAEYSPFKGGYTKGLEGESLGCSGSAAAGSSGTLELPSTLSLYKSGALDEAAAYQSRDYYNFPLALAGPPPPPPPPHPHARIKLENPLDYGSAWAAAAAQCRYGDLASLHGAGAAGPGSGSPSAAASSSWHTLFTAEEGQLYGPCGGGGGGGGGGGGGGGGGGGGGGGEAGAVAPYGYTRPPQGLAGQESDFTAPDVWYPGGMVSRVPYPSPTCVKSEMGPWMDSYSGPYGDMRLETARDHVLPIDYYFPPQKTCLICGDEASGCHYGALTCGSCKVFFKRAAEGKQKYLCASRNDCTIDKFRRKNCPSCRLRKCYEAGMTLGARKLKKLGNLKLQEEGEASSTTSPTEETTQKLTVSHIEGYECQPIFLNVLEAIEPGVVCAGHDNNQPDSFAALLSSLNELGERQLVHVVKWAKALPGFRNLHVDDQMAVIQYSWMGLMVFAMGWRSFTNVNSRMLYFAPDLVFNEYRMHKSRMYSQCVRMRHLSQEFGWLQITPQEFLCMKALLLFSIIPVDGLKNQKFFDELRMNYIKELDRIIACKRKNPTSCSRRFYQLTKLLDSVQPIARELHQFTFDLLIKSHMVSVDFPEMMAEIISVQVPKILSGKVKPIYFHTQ
Estrogen receptor (Homo sapiens), sequence (P03372 whole entry, looked up): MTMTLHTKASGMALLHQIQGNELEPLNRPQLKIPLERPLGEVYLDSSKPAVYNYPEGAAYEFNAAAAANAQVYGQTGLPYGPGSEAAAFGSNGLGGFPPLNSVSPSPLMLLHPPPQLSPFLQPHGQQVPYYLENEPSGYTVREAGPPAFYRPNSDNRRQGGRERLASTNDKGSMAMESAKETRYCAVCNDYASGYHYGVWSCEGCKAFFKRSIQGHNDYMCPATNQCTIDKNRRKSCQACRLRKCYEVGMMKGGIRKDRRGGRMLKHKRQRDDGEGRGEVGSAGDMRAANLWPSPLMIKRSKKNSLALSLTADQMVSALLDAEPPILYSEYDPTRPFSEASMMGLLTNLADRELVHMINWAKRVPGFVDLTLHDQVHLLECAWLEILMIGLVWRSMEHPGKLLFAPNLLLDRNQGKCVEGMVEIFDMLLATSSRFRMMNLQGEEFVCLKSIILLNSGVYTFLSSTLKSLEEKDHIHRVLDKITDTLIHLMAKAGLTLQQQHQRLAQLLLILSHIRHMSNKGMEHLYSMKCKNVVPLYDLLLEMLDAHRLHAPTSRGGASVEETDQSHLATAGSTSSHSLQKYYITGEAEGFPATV
Estrogen receptor beta (Homo sapiens), sequence (Q92731 whole entry, looked up): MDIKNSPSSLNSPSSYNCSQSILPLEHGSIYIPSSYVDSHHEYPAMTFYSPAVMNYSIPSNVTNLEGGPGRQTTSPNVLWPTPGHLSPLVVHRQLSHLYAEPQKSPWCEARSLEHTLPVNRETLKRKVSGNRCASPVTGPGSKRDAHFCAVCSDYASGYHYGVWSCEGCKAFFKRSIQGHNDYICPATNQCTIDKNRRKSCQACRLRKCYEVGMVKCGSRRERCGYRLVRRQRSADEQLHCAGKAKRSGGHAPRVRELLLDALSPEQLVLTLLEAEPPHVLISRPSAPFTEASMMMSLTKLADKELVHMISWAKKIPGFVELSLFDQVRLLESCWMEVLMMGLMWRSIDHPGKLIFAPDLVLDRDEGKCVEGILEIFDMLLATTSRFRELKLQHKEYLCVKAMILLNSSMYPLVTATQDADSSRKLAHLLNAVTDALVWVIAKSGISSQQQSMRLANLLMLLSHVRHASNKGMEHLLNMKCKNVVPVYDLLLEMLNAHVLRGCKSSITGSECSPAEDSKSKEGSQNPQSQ

SMILES | Potency [1] | Potency [2] | Potency [3] | Potency [4] | Potency [5] | Potency [6] | Potency [7] | Potency [8] | Potency [9] | Potency [10] | Potency [11] | Potency [12] | Potency [13] | Potency [14] | Potency [15] | outcome [16] | Potency [17] | Potency [18] | Potency [19] | outcome [20]
CC(C)(c1ccccc1)c1ccc(O)cc1 | inactive | inactive | 61.1 µM (active) | inactive | inactive | 60.6 µM (active) | 27.1 µM (active) and 30.6 µM (active) | 4.82 µM (active) and 7.7 µM (active) | inactive | 60.6 µM (active) | 68 µM (active) | 15.2 µM (active) and 15.4 µM (active) | inactive | inactive | inactive |  |  |  |  | 
NC(=O)CN1CCCC1=O | inactive | inactive |  | inactive | inactive |  | inactive | inactive | inactive | inactive | inactive |  |  |  | inactive | inactive | inactive | inactive |  | 
CC(C)(O)C(=O)Nc1ccc([N+](=O)[O-])c(C(F)(F)F)c1 | inactive | inactive | 31.3 µM (active) and 35.5 µM (active) | inactive | inactive |  | 24.8 µM (active) and 22.4 µM (active) | inactive |  | inactive | inactive | inactive | inactive | inactive | inactive |  | inactive | inactive |  | 
CCCCC(C#N)(Cn1cncn1)c1ccc(Cl)cc1 (configuration not stated) | inactive | inactive | inactive | inactive | inactive | inactive | inactive |  | inactive |  | inactive | inactive | inactive | 60.9 µM (active) and 54.5 µM (active) | inactive |  | inactive |  |  | 
O=C1C(Cl)=C(Cl)C(=O)c2ccccc21 | 24.4 µM (active) | 43.4 µM (active) | 12.2 µM (active) and 19.3 µM (active) |  | 61.3 µM (active) and 38.6 µM (active) | 4.34 µM (active) | 1.73 µM (active) |  | 48.7 µM (active) and 54.5 µM (active) | 27.4 µM (active) and 27.3 µM (active) | 19.4 µM (active) and 30.6 µM (active) | inactive |  |  | 43.4 µM (active) and 61.1 µM (active) |  | 4.87 µM (active) |  | inactive | 
Clc1ccccc1-c1nnc(-c2ccccc2Cl)nn1 | inactive | inactive | inactive | 9.6 µM (active) and 4.31 µM (active) | inactive |  | inactive | inactive | inactive | inactive | inactive | inactive | inactive | inactive | inactive |  | inactive | inactive |  | 
CCCCOCC1CO1 (configuration not stated) | inactive | inactive | inactive | inactive | inactive | inactive | inactive |  | inactive | inactive | inactive | inactive | inactive | inactive | inactive |  | inactive |  |  | 
CCCCOCCOC(C)=O | inactive | inactive | inactive | inactive | inactive |  | inactive |  | inactive | inactive | inactive | inactive | inactive | inactive | inactive |  | inactive |  | inactive | 
C=CC(=O)OCC(CC)(COC(=O)C=C)COC(=O)C=C | 70.4 µM (active) | 31.5 µM (active) | 22.3 µM (active) and inactive | inactive |  |  | 2.23 µM (active) and 3.06 µM (active) |  | 62.8 µM (active) and 24.3 µM (active) | 62.8 µM (active) and 19.3 µM (active) | 31.5 µM (active) and 19.3 µM (active) | inactive | inactive | inactive | 70.4 µM (active) and 43.3 µM (active) |  | 8.87 µM (active) and 9.69 µM (active) |  | inactive | inactive
O=NN(c1ccccc1)c1ccccc1 | inactive | inactive | inactive | inactive | inactive | inactive | inactive |  | inactive | inactive | inactive | inactive | inactive | inactive | inactive |  | inactive |  |  | 
CC(O)CN(CC(C)O)CC(C)O (configuration not stated) | inactive | inactive |  | inactive | inactive | inactive | inactive | inactive | inactive | inactive | inactive |  | inactive | inactive | inactive |  | inactive | inactive | inactive | 
CC(C)(c1ccccc1)c1ccc(O)c(C(C)(C)c2ccccc2)c1 | 61.1 µM (active) |  | 60.6 µM (active) | inactive | inactive | 60.6 µM (active) and 54.5 µM (active) | 30.4 µM (active) and 13.7 µM (active) |  |  | 21.5 µM (active) and 30.6 µM (active) | 24.1 µM (active) and 30.6 µM (active) | inactive | inactive | inactive | 68 µM (active) |  | 60.6 µM (active) and 43.3 µM (active) |  | inactive | 
COC(=O)Nc1nc2ccccc2[nH]1 | inactive | inactive |  | 24.3 µM (active) and 27.3 µM (active) | inactive |  | 24.3 µM (active) and inactive | inactive | inactive | inactive | inactive |  | inactive | inactive | inactive |  | inactive | inactive |  | inactive
N#Cc1c(Cl)c(Cl)c(Cl)c(C#N)c1Cl |  | 16.9 µM (active) and 13.7 µM (active) | 6.73 µM (active) and 15.4 µM (active) | inactive | inactive | 2.13 µM (active) and 3.86 µM (active) | 0.3 µM (active) | 3.78 µM (active) | 16.9 µM (active) and 24.3 µM (active) | 8.47 µM (active) and 19.3 µM (active) | 9.5 µM (active) and 15.4 µM (active) | inactive | inactive |  | 23.9 µM (active) and 54.5 µM (active) |  | 2.39 µM (active) and 6.86 µM (active) |  | 673 nM (active) and 969 nM (active) | 
Cl | inactive | inactive |  | inactive | inactive |  | inactive |  | inactive | inactive | inactive |  |  |  | inactive |  | inactive |  | inactive | 
